LmPK inh: qHTS Assay for Inhibitors of Leishmania Mexicana Pyruvate Kinase (LmPK); Potency, µM (top dose mostly 57.5 µM), inactives show top-dose activity change, negative = inhibition, usual class: inhibitors; 290,000 tested, 0.37% active; purified LmPK, Kinase-Glo ATP luminescence, 1 h
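Pyruvate kinase activity monitored as ATP production (luciferase luminescence). Conditions: 0.1 nM enzyme, 0.5 mM PEP, 0.1 mM ADP, 1 h, RT; normalized against uninhibited and no-enzyme wells.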
Sm TGR inh: qHTS Assay for the Inhibitors of Schistosoma Mansoni Peroxiredoxins; AID 485364, 2010; Potency, µM (titrated, usually from 114 µM), inactives show at the top dose activity change, negative = inhibition, actives largely listed as inhibitors; Schistosoma mansoni thioredoxin glutathione reductase (TGR), Q962Y6; purified TGR, DTNB reduction, TNB absorbance 405 nm; 360,000 tested, 3% active; further: nearly all actives have a fitted effect of over 60% in size
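Kinetic colorimetric format: TGR-catalysed, NADPH-driven DTNB reduction monitored via TNB absorbance. Enzyme dispensed at 20 nM; compound exposure 15 min at room temperature before reaction start.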
RE007 growth inh: qHTS Assay for Inhibitors of the HIV-1 protein Vpr; S. pombe RE007 Vpr strain, BacTiter-Glo ATP luminescence, 24 h; Potency, µM (top dose mostly 92.2 µM), for inactives: at the highest dose activity change, negative = less growth, actives largely listed as inhibitors; 360,000 tested, 0.21% active; AID 651644, 2012; active means well fitted falling curve with a large enough effect; inconclusive means small, poorly fitted or top-dose-only effect; inactive means no such curve, though single readings can be large or run the other way; further: nearly all actives have a fitted effect of over 50% in size
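Fission yeast RE007 carrying one integrated HIV-1 vpr copy, seeded at OD 0.01 in PMG+AL medium with 23 nL pinned compound. Grown 24 h at 30 degrees; viability read by BacTiter-Glo luminescence after 5 min.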
Giardia FBPA inh-1: qHTS Assay for Inhibitors of Fructose-1,6-bisphosphate Aldolase from Giardia Lamblia; purified Giardia FBPA; A8B2U2; AID 2451, 2010; Potency, µM (series often up to 59.6 µM), for the others: at the top dose activity, negative = inhibition, usual class: inhibitors; 290,000 tested, 0.71% active; further: nearly all actives have a fitted effect of over 55% in size
Target sequence (A8B2U2 whole entry, looked up): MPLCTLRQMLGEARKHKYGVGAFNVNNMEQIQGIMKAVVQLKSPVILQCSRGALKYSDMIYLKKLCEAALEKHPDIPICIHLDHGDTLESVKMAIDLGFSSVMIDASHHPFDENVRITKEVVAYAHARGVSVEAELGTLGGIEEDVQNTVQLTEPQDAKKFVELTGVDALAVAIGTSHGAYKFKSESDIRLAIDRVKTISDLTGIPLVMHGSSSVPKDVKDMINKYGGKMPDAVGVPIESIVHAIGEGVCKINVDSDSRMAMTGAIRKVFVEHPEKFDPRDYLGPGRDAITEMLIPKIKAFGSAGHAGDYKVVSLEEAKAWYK
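40 nM FBPA preincubated 10 min at RT with compound (up to 57.5 uM final), then substrate plus GAPDH/TPI/NAD/arsenate coupling and diaphorase/resazurin added. Fluorescence read after 20 min at RT, 525/598 nm.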
Tb PYK inh: qHTS of Trypanosoma Brucei Inhibitors. pyruvate kinase (Trypanosoma brucei), Q57TT1. TbPYK enzyme, Kinase-Glo Plus ATP luminescence, 45 min. Potency, µM (highest dose often 76.8 µM), for inactives: top-dose activity, negative = inhibition, usual class: inhibitors. 410,000 tested, 0.12% active. AID 624173, 2012; further: nearly all actives have a fitted effect of over 50% in size
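Luminescent Kinase-Glo Plus end-point after 45 min room-temperature reaction of T. brucei pyruvate kinase started with 130 uM ADP (final). Buffer TEA 50 mM pH 7.2 with KCl, MgCl2, BSA, Tween-20; titration-based qHTS with fitted concentration-effect curves.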
Giardia growth: qHTS Assay for Inhibitors of Fructose-1,6-bisphosphate Aldolase from Giardia Lamblia: Giardia lamblia growth inhibition; AID 2785, 2010; Potency, µM (series often up to 57.5 µM), inactives show at the highest dose activity change, negative = inhibition, hits mostly inhibitors; shares compounds with Giardia FBPA inh-1; 1,500 tested, 5% active; Giardia lamblia trophozoite growth inhibition;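 further: trophozoites exposed to compound for 48 h at 37 °C; nearly all actives have a fitted effect of over 70% in size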
Mammalian tox: qHTS Assay for Inhibitors of Fructose-1,6-bisphosphate Aldolase from Giardia Lamblia: Mammalian cellular toxicity | Potency, µM (top dose mostly 57.5 µM), inactives show at the top dose viability change, negative = toxicity, hits mostly inhibitors | mammalian cell viability counter-screen, qHTS | 1,500 tested, 4% active | AID 2786, 2010 | shares compounds with Giardia FBPA inh-1;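 further: Chinese hamster ovary cells used as mammalian cytotoxicity surrogate; viability measured as cellular ATP by luminescence; compound exposure lasted 48 h before reading; nearly all actives have a fitted effect of over 60% in size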
Giardia FBPA inh-2: qHTS Assay for Inhibitors of Fructose-1,6-bisphosphate Aldolase from Giardia Lamblia: Primary screen confirmation; purified Giardia aldolase enzyme activity, qHTS; 1,500 tested, 5% active; shares compounds with Giardia FBPA inh-1; Potency, µM (series often up to 57.5 µM), without a hit: top-dose activity change, negative = inhibition, actives largely listed as inhibitors; AID 2787, 2010; further: nearly all actives have a fitted effect of over 45% in size
Rabbit FBPA inh: qHTS Assay for Inhibitors of Fructose-1,6-bisphosphate Aldolase from Giardia Lamblia: Rabbit FBPA Selectivity; 1,500 tested, 4% active; AID 2794, 2010; shares compounds with Giardia FBPA inh-1; Potency, µM (series often up to 57.5 µM), for the others: top-dose activity, negative = inhibition, hits mostly inhibitors; Rabbit muscle FBPA enzyme inhibition, selectivity counter-screen; further: nearly all actives have a fitted effect of over 60% in size
GAPDH counter: qHTS Assay for Inhibitors of Fructose-1,6-bisphosphate Aldolase from Giardia Lamblia: Coupling assay counterscreen confirmation | GAPDH coupling enzyme counterscreen, biochemical, qHTS | Potency, µM (series often up to 57.5 µM), for the others: top-dose activity change, negative = inhibition, actives largely listed as inhibitors | 1,500 tested, 6% active | shares compounds with Giardia FBPA inh-1; further: nearly all actives have a fitted effect of over 55% in size
The depositor's hits bear a star; i = inactive; ? = inconclusive; . = no result shown; [ ] = another dose, or the depositor's remark. The list is not random: actives were taken first. Their share in the collection is about 3.3%. Unless noted, the call rests on the fitted dose curve; in most records, active means well fitted curve in the direction sought with a large enough effect; inconclusive means small, poorly fitted or top-dose-only effect, or another doubt; inactive means no such curve, though single readings can be large; an effect the other way counts as inactive or inconclusive. On the % scale 0 is the no-effect control and ±100 the full control effect; potency means the concentration at half of the fitted maximal effect.

SMILES	LmPK inh	Sm TGR inh	RE007 growth inh	Giardia FBPA inh-1	Tb PYK inh	Giardia growth	Mammalian tox	Giardia FBPA inh-2	Rabbit FBPA inh	GAPDH counter
O/N=C/c1ccc2cccc(O)c2n1	1.9%	-12.5%	-23.6%	7.06µM*	-0.8%	9.4%[10.4 µM]	-10.3%	2µM*	-28.7%	-28.3%
CC1CCCCN1S(=O)(=O)c1ccc(C(=O)Nc2nnc(-c3ccncc3)o2)cc1 (configuration not stated)	7.4%[11.5 µM]	-5.8%	-1.6%	5µM*	-0.8%	?	?	4.0%	12.6%	8.2%
CNc1cccccc1=S	-5.0%	5.62µM*	-29.3%	9.98µM*	-17.9%	-13.2%	5.2%	?	?	31.6µM*
CCCCn1c(NS(=O)(=O)c2ccccc2)c(C(=O)OCC)c2nc3ccccc3nc21	-0.6%	-31.3%	0.2%	0.446µM*	2.0%	-7.3%[38.3 µM]	-4.6%	?	-25.2%	39.8µM*
Cc1ccc(S(=O)(=O)NNC(=O)c2ccc(O)cc2)cc1	-3.0%	13.2%	10.8%	-1.6%	1.9%	.	.	.	.	.
Cc1c(NC(=S)NC(=O)c2cccc(Cl)c2)c(=O)n(-c2ccccc2)n1C	-0.8%	-16.4%	9.2%	12.6µM*	2.4%	24.3%	16.5%	3.0%	12.5%	9.5%
O=C(c1ccccc1)c1coc2c1C(=O)c1ccccc1C2=O	-5.5%	-28.5%	?	-22.2%	-6.8%	.	.	.	.	.
O=C(Oc1ccc[nH]c1=O)c1cccc(Cl)c1	4.3%	-4.8%	.	-17.6%	2.3%	15.1%[38.3 µM]	9.6%	0.517µM*	?	32.6µM*
O=C(O)c1ccc(/C=C/c2ccc3cccc(O)c3n2)cc1	-20.7%	-19.9%	-9.1%	17.7µM*	-6.4%	26.9%	-8.5%	3.98µM*	?	?
O=C(CCN1CCCCC1)c1ccc2c(c1)OCCO2	4.8%	0.0%	i	4.2%	2.0%	.	.	.	.	.
S=c1nc(-c2ccc(Cl)cc2)[nH][nH]1	-1.6%	1.8%	21.0%	4.0%	?	.	.	.	.	.
C=CCNC(=S)N1CCN(Cc2ccccc2)CC1	-3.8%	0.8%	-18.9%	17.7µM*	39.8%	-11.8%[10.4 µM]	10.9%	12.3%	13.4%	6.7%
COc1ccc(CCN2C(=S)N(C)C(=O)C2CC(=O)Nc2ccc(F)cc2)cc1 (configuration not stated)	2.1%	28.7%	26.6%	-7.4%	-16.5%	.	.	.	.	.
Nc1nc(=S)c2ncn([C@H]3O[C@@H](CO)[C@@H](O)[C@@H]3O)c2[nH]1	.	.	.	5.61µM*	.	-2.2%[19.1 µM]	5.01µM*	-2.6%[28.7 µM]	-3.1%[28.7 µM]	-2.5%[28.7 µM]
